In test [1] the test system is U-2932. The test can be described thus: growth inhibition by drug alone (1 - RLU/untreated control) (fraction); higher = stronger inhibition. The note with it: 177Lu-lilotomab satetraxetan 0 ug/ml. The method, boiled down: (§1)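 RIVA or U-2932 cells, untreated or pretreated 18 h with a radiolabelled anti-CD37 antibody conjugate (~600 MBq/mg; 0.5 µg/ml RIVA, 1 µg/ml U-2932), were washed and seeded at 3,000 cells/well on plates pre-printed with the Selleck Cambridge Cancer Compound library. Doses were 10/100 nM (RIVA) or 10/1,000 nM (U-2932). RealTime-Glo luminescence was read daily from day 3 after 1 h at 37°C. Growth inhibition is 1 − RLU/mean of 48 untreated no-drug wells per plate.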

Test [2] concerns U-2932. The experiment in a line: growth inhibition by drug plus 177Lu-lilotomab satetraxetan (1 - RLU/untreated control) (fraction); higher = stronger inhibition. The note with it: 177Lu-lilotomab satetraxetan 1 ug/ml. The method, boiled down:
as §1

Another test concerns RIVA. Described as above. As to conditions: 177Lu-lilotomab satetraxetan 0.5 ug/ml. The method, boiled down:
as §1

Consider `COc1cc2c(N3CCN(C(=O)Nc4ccc(OC(C)C)cc4)CC3)ncnc2cc1OCCCN1CCCCC1` [Tandutinib (MLN518)], for which the “growth inhibition by drug alone” value in the test with U-2932 [1] (10 nM, time (day): 3) is -0.0695; in the test on U-2932 [1] (10 nM, time (day): 4), -0.0613; with U-2932 [1] (10 nM, time (day): 5), -0.013; with U-2932 [1] (10 nM, time (day): 6) it was 0.108; in the test with U-2932 [1] (1000 nM, time (day): 3) it was -0.0914; in the test with U-2932 [1] (1000 nM, time (day): 4), -0.0805. Moreover, the “growth inhibition by drug alone” value in the test on U-2932 [1] (1000 nM, time (day): 5) was -0.0691; in the test on U-2932 [1] (1000 nM, time (day): 6) it was -0.0707. Also, the “growth inhibition by drug plus 177Lu-lilotomab satetraxetan” value in the test with U-2932 [2] (10 nM, time (day): 3) was -0.106; in the test with U-2932 [2] (10 nM, time (day): 4), -0.0661; in the test on U-2932 [2] (10 nM, time (day): 5), -0.0234; with U-2932 [2] (10 nM, time (day): 6), 0.112; with U-2932 [2] (1000 nM, time (day): 3), -0.163; in the test with U-2932 [2] (1000 nM, time (day): 4), -0.112. The “growth inhibition by drug plus 177Lu-lilotomab satetraxetan” value was -0.0614 in the test with U-2932 [2] (1000 nM, time (day): 5); 0.0615 in the test on U-2932 [2] (1000 nM, time (day): 6); 0.419 in the test on RIVA (10 nM, time (day): 3); 0.516 in the test on RIVA (10 nM, time (day): 4); 0.54 in the test on RIVA (10 nM, time (day): 5); 0.542 in the test with RIVA (10 nM, time (day): 6). Further, the “growth inhibition by drug plus 177Lu-lilotomab satetraxetan” value with RIVA (100 nM, time (day): 3) is 0.365; with RIVA (100 nM, time (day): 4) it was 0.403; in the test with RIVA (100 nM, time (day): 5) it was 0.407; with RIVA (100 nM, time (day): 6), 0.387.

For the compound `Nc1nc(Cl)nc2c1ncn2[C@H]1C[C@H](O)[C@@H](CO)O1` [Cladribine], the “growth inhibition by drug alone” value in the test with U-2932 [1] (10 nM, time (day): 3) is -0.0123; in the test on U-2932 [1] (10 nM, time (day): 4), -0.0135; in the test on U-2932 [1] (10 nM, time (day): 5), -0.0163; in the test on U-2932 [1] (10 nM, time (day): 6), 0.0971; with U-2932 [1] (1000 nM, time (day): 3), 0.943; in the test on U-2932 [1] (1000 nM, time (day): 4) it was 0.966. Further, the “growth inhibition by drug alone” value in the test with U-2932 [1] (1000 nM, time (day): 5) amounted to 0.98; with U-2932 [1] (1000 nM, time (day): 6) it was 0.987. The “growth inhibition by drug plus 177Lu-lilotomab satetraxetan” value with U-2932 [2] (10 nM, time (day): 3) was determined as 0.0179; in the test on U-2932 [2] (10 nM, time (day): 4), 0.0736; with U-2932 [2] (10 nM, time (day): 5), 0.11; in the test with U-2932 [2] (10 nM, time (day): 6), 0.212; in the test on U-2932 [2] (1000 nM, time (day): 3), 0.942; in the test on U-2932 [2] (1000 nM, time (day): 4), 0.971. Also, the “growth inhibition by drug plus 177Lu-lilotomab satetraxetan” value in the test on U-2932 [2] (1000 nM, time (day): 5) is 0.983; with U-2932 [2] (1000 nM, time (day): 6) it was 0.989; in the test with RIVA (10 nM, time (day): 3), 0.528; in the test on RIVA (10 nM, time (day): 4), 0.571; in the test on RIVA (10 nM, time (day): 5), 0.602; in the test on RIVA (10 nM, time (day): 6), 0.611. Besides, the “growth inhibition by drug plus 177Lu-lilotomab satetraxetan” value in the test on RIVA (100 nM, time (day): 3) was 0.683; in the test on RIVA (100 nM, time (day): 4), 0.807; with RIVA (100 nM, time (day): 5), 0.843; in the test with RIVA (100 nM, time (day): 6), 0.878.

For `C[C@@H]1CN(CC(=O)Nc2ccc3c(c2)Cc2cccc(-c4cc(=O)cc(N5CCOCC5)o4)c2S3)C[C@H](C)O1`, the “growth inhibition by drug alone” value is 0.00343 in the test with U-2932 [1] (10 nM, time (day): 3); -0.0228 in the test on U-2932 [1] (10 nM, time (day): 4); -0.128 in the test on U-2932 [1] (10 nM, time (day): 5); -0.257 in the test on U-2932 [1] (10 nM, time (day): 6); -0.073 in the test with U-2932 [1] (1000 nM, time (day): 3); -0.0366 with U-2932 [1] (1000 nM, time (day): 4). Further, the “growth inhibition by drug alone” value was -0.0776 in the test on U-2932 [1] (1000 nM, time (day): 5) and -0.17 with U-2932 [1] (1000 nM, time (day): 6). Further, the “growth inhibition by drug plus 177Lu-lilotomab satetraxetan” value in the test with U-2932 [2] (10 nM, time (day): 3) was -0.0592; in the test with U-2932 [2] (10 nM, time (day): 4), -0.0257; with U-2932 [2] (10 nM, time (day): 5) it was -0.0361; in the test with U-2932 [2] (10 nM, time (day): 6) it was -0.0183; in the test with U-2932 [2] (1000 nM, time (day): 3) it was -0.0688; with U-2932 [2] (1000 nM, time (day): 4) it was 0.0229. Also, the “growth inhibition by drug plus 177Lu-lilotomab satetraxetan” value in the test with U-2932 [2] (1000 nM, time (day): 5) worked out at 0.0334; in the test on U-2932 [2] (1000 nM, time (day): 6), 0.0421; in the test on RIVA (10 nM, time (day): 3), 0.275; in the test with RIVA (10 nM, time (day): 4) it was 0.441; with RIVA (10 nM, time (day): 5), 0.452; in the test on RIVA (10 nM, time (day): 6) it was 0.479. The “growth inhibition by drug plus 177Lu-lilotomab satetraxetan” value with RIVA (100 nM, time (day): 3) turned out to be 0.232; with RIVA (100 nM, time (day): 4), 0.357; with RIVA (100 nM, time (day): 5), 0.37; in the test on RIVA (100 nM, time (day): 6) it was 0.373.

Consider `C[C@]12CC[C@@H]3c4ccc(O)cc4C[C@@H](CCCCCCCCC[S+]([O-])CCCC(F)(F)C(F)(F)F)[C@H]3[C@@H]1CC[C@@H]2O` (stereo not given in full), for which the “growth inhibition by drug alone” value in the test on U-2932 [1] (10 nM, time (day): 3) is 0.0173; in the test with U-2932 [1] (10 nM, time (day): 4), -0.00253; with U-2932 [1] (10 nM, time (day): 5) it was -0.129; in the test on U-2932 [1] (10 nM, time (day): 6), -0.212; in the test on U-2932 [1] (1000 nM, time (day): 3), -0.176; in the test on U-2932 [1] (1000 nM, time (day): 4), -0.0393. Further, the “growth inhibition by drug alone” value is -0.0718 with U-2932 [1] (1000 nM, time (day): 5) and -0.153 with U-2932 [1] (1000 nM, time (day): 6). Besides, the “growth inhibition by drug plus 177Lu-lilotomab satetraxetan” value was -0.00503 with U-2932 [2] (10 nM, time (day): 3); 0.0303 in the test on U-2932 [2] (10 nM, time (day): 4); 0.0351 in the test on U-2932 [2] (10 nM, time (day): 5); 0.137 with U-2932 [2] (10 nM, time (day): 6); -0.274 in the test with U-2932 [2] (1000 nM, time (day): 3); -0.0121 with U-2932 [2] (1000 nM, time (day): 4). The “growth inhibition by drug plus 177Lu-lilotomab satetraxetan” value in the test on U-2932 [2] (1000 nM, time (day): 5) turned out to be 0.0312; with U-2932 [2] (1000 nM, time (day): 6) it was 0.0757; with RIVA (10 nM, time (day): 3), 0.418; in the test with RIVA (10 nM, time (day): 4), 0.515; in the test with RIVA (10 nM, time (day): 5), 0.523; in the test with RIVA (10 nM, time (day): 6), 0.531. Further, the “growth inhibition by drug plus 177Lu-lilotomab satetraxetan” value with RIVA (100 nM, time (day): 3) was found to be 0.466; with RIVA (100 nM, time (day): 4), 0.525; in the test with RIVA (100 nM, time (day): 5), 0.532; in the test with RIVA (100 nM, time (day): 6), 0.5.

On to `Cn1cc(-c2ccc3nnc(C(F)(F)c4ccc5ncccc5c4)n3n2)cn1`, for which the “growth inhibition by drug alone” value in the test on U-2932 [1] (10 nM, time (day): 3) was -0.0908; in the test on U-2932 [1] (10 nM, time (day): 4), -0.108; with U-2932 [1] (10 nM, time (day): 5) it was -0.0614; with U-2932 [1] (10 nM, time (day): 6), -0.0112; in the test with U-2932 [1] (1000 nM, time (day): 3), -0.151; in the test on U-2932 [1] (1000 nM, time (day): 4), -0.112. Further, the “growth inhibition by drug alone” value with U-2932 [1] (1000 nM, time (day): 5) is -0.0976; with U-2932 [1] (1000 nM, time (day): 6), 0.0327. Besides, the “growth inhibition by drug plus 177Lu-lilotomab satetraxetan” value with U-2932 [2] (10 nM, time (day): 3) is -0.0849; in the test on U-2932 [2] (10 nM, time (day): 4) it was -0.0323; in the test on U-2932 [2] (10 nM, time (day): 5) it was 0.0158; in the test on U-2932 [2] (10 nM, time (day): 6) it was 0.0612; in the test on U-2932 [2] (1000 nM, time (day): 3) it was -0.131; with U-2932 [2] (1000 nM, time (day): 4) it was -0.0707. For the same compound, the “growth inhibition by drug plus 177Lu-lilotomab satetraxetan” value was -0.0177 in the test on U-2932 [2] (1000 nM, time (day): 5); 0.142 with U-2932 [2] (1000 nM, time (day): 6); 0.285 in the test with RIVA (10 nM, time (day): 3); 0.449 with RIVA (10 nM, time (day): 4); 0.457 in the test with RIVA (10 nM, time (day): 5); 0.453 with RIVA (10 nM, time (day): 6). The “growth inhibition by drug plus 177Lu-lilotomab satetraxetan” value in the test on RIVA (100 nM, time (day): 3) turned out to be 0.342; with RIVA (100 nM, time (day): 4) it was 0.401; with RIVA (100 nM, time (day): 5) it was 0.428; with RIVA (100 nM, time (day): 6) it was 0.429.

Source of the values: the supplement of paper PMC6897291.
